Bioassay records (PubChem BioAssay)
Hits are enriched below; roughly 0.9% of the tested compounds scored in any of these assays.
HEK293 viab = GF-AFC viability counterscreen for inhibitors of alpha-synuclein gene (SNCA) expression | HEK-293-SNCA-luc viability, GF-AFC fluorescence, 24 h | Potency, µM (doses to about 57.1 µM), most hits filed as cytotoxic | actives 0.12% (n = 150,000) | AID 1671193, 2021; note: nearly all actives have a fitted effect of over 30% in size
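Cytotoxicity counterscreen: after 24 h compound treatment of genome-edited SNCA-luciferase HEK-293 cells, live-cell protease substrate GF-AFC read by fluorescence after 30 min; activity scaled between DMSO (0%) and medium-only (-100%), curves Hill-fitted.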
IP6K1 inhibitor = Primary qHTS assay for small molecule inhibitors of Inositol hexaphosphate kinase 1 (IP6K1); Inositol hexakisphosphate kinase 1 (Homo sapiens), Q92551; IP6K1 kinase, ADP-Glo luminescence, 2 h; hits give low values; activity change, % (series mostly up to about 58 µM); actives 0.81% (n = 140,000); in the data active = activity change below about -25%
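ADP-Glo luminescence measures ADP made by human IP6K1 during a 2 h RT reaction with ATP/IP6 (mix at 1.3 mM/130 uM); top library doses 57.5 and 19.1 uM final.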
SNCA expr inh = Primary qHTS assay for inhibitors of alpha-synuclein gene (SNCA) expression; HEK-293 SNCA-luciferase knock-in, luminescence, 24 h; Potency, µM (doses to about 57.2 µM), usual class: inhibitors; actives 0.17% (n = 140,000); note: nearly all actives have a fitted effect of over 45% in size
GPT2 inh = Primary qHTS assay for inhibitors of Glutamate pyruvate transaminase 2 (GPT2). Alanine aminotransferase 2 (Homo sapiens), Q8TD30. Recombinant GPT2, coupled pyruvate oxidase/HRP Amplex Red fluorescence. Potency, µM (titrated, usually from 57.7 µM), most hits filed as inhibitors. actives 0.25% (n = 100,000). AID 1671188, 2021; note: nearly all actives have a fitted effect of over 60% in size
Target sequence (Q8TD30 whole entry, looked up): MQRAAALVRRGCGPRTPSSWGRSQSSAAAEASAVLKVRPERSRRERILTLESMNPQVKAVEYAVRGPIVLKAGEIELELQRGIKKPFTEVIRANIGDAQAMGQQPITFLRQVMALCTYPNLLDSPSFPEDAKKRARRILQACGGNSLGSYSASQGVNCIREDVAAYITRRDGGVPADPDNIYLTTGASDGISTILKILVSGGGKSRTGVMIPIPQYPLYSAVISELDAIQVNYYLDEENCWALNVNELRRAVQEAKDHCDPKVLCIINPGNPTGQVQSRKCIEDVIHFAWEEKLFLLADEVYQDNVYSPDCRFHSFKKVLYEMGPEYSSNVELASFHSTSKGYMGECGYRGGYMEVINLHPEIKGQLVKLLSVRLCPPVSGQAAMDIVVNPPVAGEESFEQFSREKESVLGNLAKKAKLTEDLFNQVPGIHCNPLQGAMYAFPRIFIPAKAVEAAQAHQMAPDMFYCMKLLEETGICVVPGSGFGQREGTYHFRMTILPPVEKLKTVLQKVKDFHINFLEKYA
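Fluorescence of coupled pyruvate oxidase/HRP/Amplex Red system (50uM Amplex, 30 min, dark) reports pyruvate formed by GPT2. Enzyme reaction: 10ng/uL GPT2, 2mM L-alanine, 250uM a-KG, 30 min room temperature, pH 7.5; 50uM AOA control.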
Numbers stand for hits; 0 = inactive; ? = inconclusive; - = no result shown; ! = not active in a repeat; [ ] = another dose, or the depositor's remark. Unless noted, calls come from the whole dose curve; as a rule, active = well fitted curve in the direction sought with a large enough effect; inconclusive = small, poorly fitted or top-dose-only effect, or another doubt; inactive = no such curve, though single readings can be large; an effect the other way counts as inactive or inconclusive.

SMILES	HEK293 viab	IP6K1 inhibitor	SNCA expr inh	GPT2 inh
CC[n+]1c(/C=C/C=C2/N(C)c3ccccc3C2(C)C)sc2ccccc21	10µM	-	?	0
C[S+](=O)([O-])NCc1nnc2n1C(C(=O)NC1CCCCCC1)CC2 (centres undefined)	0	0	0	0
CN1CCN(c2ccc(-c3cccc(N)c3)nn2)CC1	0	0	22.4µM	0
CC(=O)NCC(=O)N1[C@H]2CC[C@H]1c1cc(Nc3ncc(C(F)(F)F)c(NC4CCC4)n3)ccc12	0	-	?	0
CCOc1ccc(C(c2c(C)[nH]n(-c3ccccc3)c2=O)c2c(C)[nH]n(-c3ccccc3)c2=O)cc1OC	?	-30.3	0	-
COc1ccc(NC(=O)c2cc(-c3ccc[nH]3)n[nH]2)cc1OC	0	0	0	0
CNC(=O)c1ccc(Nc2ncc(C(F)(F)F)c(NCc3nccnc3N(C)S(C)(=O)=O)n2)cc1	?	0	21.5µM	0
O=C(Nc1nc2ccc(F)cc2s1)c1nc(S(=O)(=O)Cc2ccccc2)ncc1Cl	32µM	-40	?	-
O=C(NCc1ccccc1F)c1nc2sccn2c1-c1ccc(F)cc1	0	0	0	0
COc1ccc(N2CC3CCC(C2)N3Cc2ccc(C#N)cc2)cc1	0	0	0	10µM
COc1ccccc1N1CCN(S(=O)(=O)c2c(C)sc3ncn(CC(=O)Nc4ccccc4F)c(=O)c23)CC1	0	0	2.5µM	-
COc1ccc(-c2ccccc2C=O)cc1	0	0	0	0
C=C1/C(=C/C=C2\CCC[C@]3(C)[C@@H]([C@H](C)/C=C/C(=O)C4CC4)CC[C@@H]23)C[C@@H](O)C[C@@H]1O	24µM	0	-	0
COc1ccc(N2CC3CCC(C2)N3Cc2ccc(NC(C)=O)cc2)cc1	0	0	0	?
CCOC(=O)Nc1ccc(NCc2ccc(F)cc2)nc1N	0	0	0	10µM!
COc1ccccc1N1CCN(S(=O)(=O)c2c(C)sc3ncn(CC(=O)Nc4ccc(C(F)(F)F)cc4)c(=O)c23)CC1	0	0	0	-
CC(=O)NCCNC(=O)c1ccc(-c2ncc3cnc(-c4cccc(F)c4)cn23)cc1	0	0	0	0
Oc1ccc(-c2nc(-c3ccc(F)cc3)c(-c3ccncc3)[nH]2)cc1	?	-	1.4µM!	?
CCOc1ccc(-n2nc3ccc(NC(=O)Cc4ccccc4)cc3n2)cc1	28.2µM	0	28.2µM	-
CC(C)C(CO)Nc1nc(Nc2cc(N)cc(Cl)c2)c2ncn(C(C)C)c2n1 (centres undefined)	?	0	-	0
CC(=O)NCCNC[C@@H]1C=C(C)[C@H](Cc2nnc(-c3ccccc3)o2)C[C@H]1C(C)C	?	0	0	0
O=C(NC1CCN(c2ccc3nnc(C4CC4)n3n2)CC1)c1ccccc1	-	0	-	-
Cc1ccc(NC(=O)N2CCCC(N3C(=O)c4c(c(C)nn4-c4ccccc4)C3C)C2)cc1F (centres undefined)	-	0	-	-
Cc1nn(-c2ccccc2[N+](=O)[O-])c(C)c1[C@@H]1C=C[C@@H](NCc2ccc(C(C)C)cc2)C1	20µM	0	0	0
CCC(=O)N1Cc2ccccc2CC2(CCN(Cc3ccccc3)C2)C1 (centres undefined)	0	0	0	0
SMILES	HEK293 viab	IP6K1 inhibitor	SNCA expr inh	GPT2 inh
O=C(Nc1ccc(C(=O)N2CCCCC2)cc1)c1nsc2ccccc12	0	0	10µM	-
CNCC(=O)N1C[C@@H](C(=O)O)[C@H](c2ccccc2)C1	0	0	0	0[11.5 µM]
CN(C)C/C=C/C(=O)Nc1ccc(C(=O)Nc2cccc(Nc3ncc(Cl)c(-c4c[nH]c5ccccc45)n3)c2)cc1	?	0	0.171µM	0
COc1cccc(-n2nc(C(=O)O)cc2-c2ccc(C3CCCCC3)c(Cl)c2)c1	0	-38.2	-	0
COc1ccc(OC)c(NC(=O)CSC2=Nc3ccccc3C3=NC(CC(=O)NCc4ccco4)C(=O)N23)c1 (centres undefined)	0	-25	0	-
COc1ccc(-c2ccc3nc(-c4c(F)c(F)cc(F)c4F)oc3c2)c(OC)c1OC	0	0	0	0
COc1ccc(NC(=O)CCS(=O)(=O)c2nc(-c3cccs3)cc(C(F)(F)F)n2)cc1	?	0	35µM	-
COc1ccc(Cl)cc1NC(=O)CCS(=O)(=O)c1nc(-c2cccs2)cc(C(F)(F)F)n1	0	0	28µM	-
Oc1ccc(NCc2ccc(OCc3ccccc3)cc2)cc1	0	0	0	-
CCCCOc1ccc(S(=O)(=O)n2nc(C)c(S(=O)(=O)N3CCCCCC3)c2C)cc1	0	0	0	-
O=C(Cc1ccc(Cl)cc1)Nc1ccc2nn(-c3ccccc3)nc2c1	0	0	0	-
c1ccc(-c2ccc(N3CC4(CCNCC4)C3)cc2)cc1	32µM	-	?	-
Cc1nn2c(c1-c1ccccc1C(C)C)N(C(=O)c1cc3ccccc3n1C)CCC2	35µM	0	?	0
O=C(NCCc1ccccc1)C1CCN(c2nc3ccccc3nc2C(F)(F)F)CC1	0	0	0	-
CCN1CCC2(CCC1=O)CN(Cc1noc(CC(C)C)n1)CCN2C (centres undefined)	0	0	0	0
CCCCc1ccc(NC(=O)CN2C(=O)NC(c3ccc(Cl)cc3)C3=C2COC3=O)cc1 (centres undefined)	?	0	12.6µM	0
Cc1ccc(C(=O)Nc2ccc(CN3CCN(C)CC3)c(C(F)(F)F)c2)cc1C#Cc1cnc2cccnn12	29.9µM!	0	?	?
CCC1C(=O)N(C)c2cnc(Nc3ccc(C(=O)NC4CCC(N5CCN(CC6CC6)CC5)CC4)cc3OC)nc2N1C(C)C (centres undefined)	24µM	0	-	0
COc1ccc(-n2c(=O)c(C(=O)NC3CCCCC3)nc3cccnc32)cc1	0	0	0	0
Cc1ccc2nc(-c3ccsc3)c(Nc3ccc(C(C)C)cc3)n2c1	0	0	0	-
CC(C)[C@@](C)(O)[C@@H]1CN(c2nc(-c3[nH]nc4ncccc34)c(F)cc2Cl)CCN1	29.9µM	0	-	0
COc1ccccc1OC(C)C(=O)N1CCN(CCc2ccccn2)CC1 (centres undefined)	0	0	20µM	-
COc1ccc(-c2ccccc2C(=O)NC(C)C)nn1	-	0	-	-
COCCN1CCCC[C@]2(C[C@H](C(=O)O)[C@H](c3ccco3)N2C(=O)Cc2ccc(F)cc2)C1=O	-	0	-	-
CN1CCN(Cc2ccc(NC(=O)Nc3ccc(Oc4cc(NC(=O)C5CC5)ncn4)cc3)cc2C(F)(F)F)CC1	?	0	0.482µM	?
